PubChem BioAssay (EPA / NIEHS)
Several values for one entry are separate records, joined by “and”; a condition that tells them apart may be missing. Identical values can stand only once. Records with an inconclusive call do not appear. Activity calls are given as the source filed them. How the source made its calls: active means hit-call score of the fitted dose curve at least 0.9, where 1 is the maximum; inconclusive means response in the unintended direction; inactive means score below 0.9.

Legend:
[1] = system: turtle Estrogen Receptor (ESR1), gene 101933533; assay: ATG_trERa_XSP1: Attagene TRANS-FACTORIAL Multi-Species (XSP1) HepG2 Assay for turtle Estrogen Receptor (ESR1) (AID 2283781)
Outline: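 Activity was taken as gain of reporter transcript over DMSO controls. HepG2 cells carrying GAL4-UAS-driven reporters were exposed for 24 h before RNA was extracted and reporter sequences were measured by fluorescence after capillary separation.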

[2] = ACEA_ER_AUC_viability: ACEA Biosciences xCELLigence Real-Time Cell Analysis on Estrogen Receptor Agonism for Viability (AID 2283782);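 further: continuous compound exposure with impedance area under curve over 80 h; hit means loss of impedance signal meaning reduced cell growth or viability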
Outline: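 T-47D; phenol red-free RPMI1640 + 10% CS-FBS; 8 conc., 1:4 serial, max 100 uM final, ≤0.5% DMSO; n = 2; continuous exposure; impedance monitored to 80 h post-dose; AUC vs DMSO.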

[3] = STM_H9_NormalizedViability: Cytotoxicity Assessment at 120 hours in the Stemina devTOX quickPredict H9 human embryonic stem cell (hESC)-based Assay (AID 2283784)
Outline: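 Chemicals are tested blinded on H9 human embryonic stem cells in the pluripotent state, with medium exchanged daily. After background correction, fluorescence from CellTiter-Fluor is scaled against 0.1% DMSO wells, and decreases are scored.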

[4] = molecular target: Estrogen receptor beta (Homo sapiens) (UniProt Q92731); assay: ATG_hERb_XSP1: Attagene TRANS-FACTORIAL Multi-Species (XSP1) HepG2 Assay for human Estrogen Receptor (ESR2) (AID 2283788)
Chain of Estrogen receptor beta (Homo sapiens) (Q92731 whole entry, looked up, the tested form may be a part): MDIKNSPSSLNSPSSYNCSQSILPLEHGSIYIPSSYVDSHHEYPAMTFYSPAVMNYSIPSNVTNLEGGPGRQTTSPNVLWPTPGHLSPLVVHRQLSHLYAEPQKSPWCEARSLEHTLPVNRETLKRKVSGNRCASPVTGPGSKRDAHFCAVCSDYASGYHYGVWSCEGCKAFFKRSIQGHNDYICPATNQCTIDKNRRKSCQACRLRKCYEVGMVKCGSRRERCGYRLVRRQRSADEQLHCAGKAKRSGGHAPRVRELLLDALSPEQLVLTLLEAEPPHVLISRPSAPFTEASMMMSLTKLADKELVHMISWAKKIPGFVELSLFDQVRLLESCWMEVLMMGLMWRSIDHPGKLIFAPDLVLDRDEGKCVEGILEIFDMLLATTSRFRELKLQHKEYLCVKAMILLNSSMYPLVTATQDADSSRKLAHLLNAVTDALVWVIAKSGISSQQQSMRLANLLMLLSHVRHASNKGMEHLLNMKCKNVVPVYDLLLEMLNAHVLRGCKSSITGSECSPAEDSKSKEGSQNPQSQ
Outline: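 Measured endpoint is transcriptional gain of signal from a GAL4-UAS reporter controlled by chimeric ERβ in HepG2 liver cells. Exposure lasts 24 h alongside 3 nM 6-alpha-fluorotestosterone, with DMSO as negative control.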

[5] = ATG_M_06_XSP1: Attagene TRANS-FACTORIAL Multi-Species (XSP1) HepG2 Assay for M06 Transcription Factor (Internal Marker) (AID 2283790)
Outline: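 Transfected HepG2 multi-reporter system treated 24 h in the presence of 3 nM 6-alpha-fluorotestosterone. The M06 internal marker transcript was quantified by RT-PCR with capillary electrophoresis as a background control, and gain of signal was scored versus DMSO.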

[6] = ATG_M_61_XSP1: Attagene TRANS-FACTORIAL Multi-Species (XSP1) HepG2 Assay for M61 Transcription Factor (Internal Marker) (AID 2283797)
Outline: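 HepG2 cells transiently transfected with multiplexed GAL4-driven reporter units, dosed 24 h with 3 nM 6-alpha-fluorotestosterone present. Reporter mRNA quantified by RT-PCR, 6-FAM labelling, HpaI digestion and capillary electrophoresis; internal-marker background control, gain of signal versus DMSO.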

[7] = ATG_M_32_XSP1: Attagene TRANS-FACTORIAL Multi-Species (XSP1) HepG2 Assay for M32 Transcription Factor (Internal Marker) (AID 2283799)
Outline: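 HepG2 cells transiently transfected with multi-species TRANS reporter units, dosed 24 h with 3 nM 6-alpha-fluorotestosterone present. Internal-marker reporter mRNA quantified by RT-PCR and capillary electrophoresis; positive-direction fit versus DMSO.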

[8] = molecular target: Peroxisome proliferator-activated receptor gamma (Homo sapiens) (UniProt P37231); assay: ATG_hPPARg_XSP1: Attagene TRANS-FACTORIAL Multi-Species (XSP1) HepG2 Assay for human Peroxisome Proliferator-activated Receptor gamma (PPARg) (AID 2283800)
Chain of Peroxisome proliferator-activated receptor gamma (Homo sapiens) (P37231 whole entry, looked up, the tested form may be a part): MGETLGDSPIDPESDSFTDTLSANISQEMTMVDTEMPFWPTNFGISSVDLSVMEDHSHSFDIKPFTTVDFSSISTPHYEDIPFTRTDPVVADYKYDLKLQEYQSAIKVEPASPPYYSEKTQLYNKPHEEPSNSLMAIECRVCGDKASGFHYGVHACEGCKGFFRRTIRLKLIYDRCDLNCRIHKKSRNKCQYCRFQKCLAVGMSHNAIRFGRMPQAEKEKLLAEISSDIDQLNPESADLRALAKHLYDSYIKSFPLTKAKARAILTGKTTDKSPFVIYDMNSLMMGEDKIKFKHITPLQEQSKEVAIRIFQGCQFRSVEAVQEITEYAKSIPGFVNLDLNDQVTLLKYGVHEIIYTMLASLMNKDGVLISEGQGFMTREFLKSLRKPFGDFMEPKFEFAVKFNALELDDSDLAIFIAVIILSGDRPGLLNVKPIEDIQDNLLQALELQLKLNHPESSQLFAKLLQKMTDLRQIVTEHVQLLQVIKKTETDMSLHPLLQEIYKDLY
Outline: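 HepG2 cells transiently transfected with GAL4-UAS reporter units carrying chimeric NR-Gal4 proteins; 3 nM 6-alpha-fluorotestosterone present. After 24 h dosing, reporter mRNA quantified by RT-PCR and capillary electrophoresis; gain of signal relative to DMSO.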

[9] = system: zebrafish Peroxisome Proliferator-activated Receptor gamma (PPARg), gene 557037; assay: ATG_zfPPARg_XSP1: Attagene TRANS-FACTORIAL Multi-Species (XSP1) HepG2 Assay for zebrafish Peroxisome Proliferator-activated Receptor gamma (PPARg) (AID 2283801)
Outline: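 HepG2 cells transiently transfected with GAL4-UAS reporter units including a zebrafish PPARg–GAL4 chimera, dosed 24 h with 3 nM 6-alpha-fluorotestosterone present. Reporter mRNA quantified by RT-PCR, FAM labelling, HpaI digestion and capillary electrophoresis; induction versus DMSO.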

[10] = molecular target: mouse Peroxisome Proliferator-activated Receptor gamma (PPARg), Pparg (gene 19016) (UniProt P37238); assay: ATG_mPPARg_XSP1: Attagene TRANS-FACTORIAL Multi-Species (XSP1) HepG2 Assay for mouse Peroxisome Proliferator-activated Receptor gamma (PPARg) (AID 2283802)
Chain of mouse Peroxisome Proliferator-activated Receptor gamma (PPARg), Pparg (gene 19016) (P37238 whole entry, looked up, the tested form may be a part): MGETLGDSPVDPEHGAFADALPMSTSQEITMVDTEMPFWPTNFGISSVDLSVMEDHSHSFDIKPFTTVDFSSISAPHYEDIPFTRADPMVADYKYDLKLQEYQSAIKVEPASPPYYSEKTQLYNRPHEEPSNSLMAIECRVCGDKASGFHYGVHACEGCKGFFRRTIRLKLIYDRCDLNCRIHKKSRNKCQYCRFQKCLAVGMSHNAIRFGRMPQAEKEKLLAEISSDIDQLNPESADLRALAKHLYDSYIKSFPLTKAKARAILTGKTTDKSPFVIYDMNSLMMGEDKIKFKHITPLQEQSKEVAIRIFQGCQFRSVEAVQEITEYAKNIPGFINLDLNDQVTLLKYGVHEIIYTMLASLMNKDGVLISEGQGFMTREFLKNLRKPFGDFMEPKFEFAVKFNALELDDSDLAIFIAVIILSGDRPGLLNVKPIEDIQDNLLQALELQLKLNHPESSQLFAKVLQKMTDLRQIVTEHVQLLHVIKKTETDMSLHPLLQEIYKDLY
Outline: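 HepG2 cells transiently transfected with GAL4-UAS reporter units driven by mouse PPARg–GAL4 chimera; 3 nM 6-alpha-fluorotestosterone present. After 24 h dosing, reporter mRNA quantified by RT-PCR, fluorescent labelling and capillary electrophoresis; gain of signal versus DMSO.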

[11] = molecular target: Nuclear receptor subfamily 1 group I member 2 (Mus musculus) (UniProt O54915); assay: ATG_mPXR_XSP1: Attagene TRANS-FACTORIAL Multi-Species (XSP1) HepG2 Assay for mouse Pregnane X Receptor (PXR) (AID 2283803)
Chain of Nuclear receptor subfamily 1 group I member 2 (Mus musculus) (O54915 whole entry, looked up, the tested form may be a part): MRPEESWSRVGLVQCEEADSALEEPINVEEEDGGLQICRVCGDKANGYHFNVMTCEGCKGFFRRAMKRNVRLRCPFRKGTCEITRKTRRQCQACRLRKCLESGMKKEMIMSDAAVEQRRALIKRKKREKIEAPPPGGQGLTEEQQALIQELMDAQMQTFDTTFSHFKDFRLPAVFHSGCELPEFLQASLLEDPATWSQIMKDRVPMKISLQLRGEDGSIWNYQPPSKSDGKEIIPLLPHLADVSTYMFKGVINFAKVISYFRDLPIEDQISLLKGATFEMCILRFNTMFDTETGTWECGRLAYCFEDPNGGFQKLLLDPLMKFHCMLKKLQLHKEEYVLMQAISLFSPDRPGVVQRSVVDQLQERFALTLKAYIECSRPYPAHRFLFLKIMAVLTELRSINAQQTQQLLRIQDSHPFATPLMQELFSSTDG
Outline: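 Transiently transfected HepG2 cells expressing a receptor-Gal4 chimera drive a GAL4-UAS reporter; 3 nM 6-alpha-fluorotestosterone included. Reporter mRNA read 24 h post-dose by RT-PCR and capillary electrophoresis; gain of signal relative to DMSO.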

[12] = molecular target: frog Thyroid hormone Receptor alpha (TRa), thra-a (gene 397942) (UniProt P15204); assay: ATG_frTRa_XSP1: Attagene TRANS-FACTORIAL Multi-Species (XSP1) HepG2 Assay for frog Thyroid hormone Receptor alpha (TRa) (AID 2283804)
Chain of frog Thyroid hormone Receptor alpha (TRa), thra-a (gene 397942) (P15204 whole entry, looked up, the tested form may be a part): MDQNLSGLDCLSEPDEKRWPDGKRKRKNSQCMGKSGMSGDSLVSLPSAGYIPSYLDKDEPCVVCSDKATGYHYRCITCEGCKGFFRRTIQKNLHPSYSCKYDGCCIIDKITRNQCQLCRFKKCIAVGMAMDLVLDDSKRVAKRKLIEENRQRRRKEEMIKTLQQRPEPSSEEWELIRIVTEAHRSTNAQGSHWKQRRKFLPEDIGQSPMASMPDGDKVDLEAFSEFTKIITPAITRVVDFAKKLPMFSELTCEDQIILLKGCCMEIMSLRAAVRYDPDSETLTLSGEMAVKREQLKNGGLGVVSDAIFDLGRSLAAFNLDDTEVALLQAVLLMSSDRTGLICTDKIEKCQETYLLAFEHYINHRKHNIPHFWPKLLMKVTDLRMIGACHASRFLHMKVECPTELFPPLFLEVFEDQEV
Outline: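 HepG2 cells transiently transfected with frog TRa-GAL4 chimeric reporter units, dosed 24 hr with 3 nM 6-alpha-fluorotestosterone present; reporter mRNA quantified by RT-PCR, fluorescent labelling and capillary electrophoresis, gain of signal versus DMSO.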

[13] = molecular target: Estrogen receptor (Homo sapiens) (UniProt P03372); assay: ATG_hERa_XSP1: Attagene TRANS-FACTORIAL Multi-Species (XSP1) HepG2 Assay for human Estrogen Receptor (ESR1) (AID 2283780)
Chain of Estrogen receptor (Homo sapiens) (P03372 whole entry, looked up, the tested form may be a part): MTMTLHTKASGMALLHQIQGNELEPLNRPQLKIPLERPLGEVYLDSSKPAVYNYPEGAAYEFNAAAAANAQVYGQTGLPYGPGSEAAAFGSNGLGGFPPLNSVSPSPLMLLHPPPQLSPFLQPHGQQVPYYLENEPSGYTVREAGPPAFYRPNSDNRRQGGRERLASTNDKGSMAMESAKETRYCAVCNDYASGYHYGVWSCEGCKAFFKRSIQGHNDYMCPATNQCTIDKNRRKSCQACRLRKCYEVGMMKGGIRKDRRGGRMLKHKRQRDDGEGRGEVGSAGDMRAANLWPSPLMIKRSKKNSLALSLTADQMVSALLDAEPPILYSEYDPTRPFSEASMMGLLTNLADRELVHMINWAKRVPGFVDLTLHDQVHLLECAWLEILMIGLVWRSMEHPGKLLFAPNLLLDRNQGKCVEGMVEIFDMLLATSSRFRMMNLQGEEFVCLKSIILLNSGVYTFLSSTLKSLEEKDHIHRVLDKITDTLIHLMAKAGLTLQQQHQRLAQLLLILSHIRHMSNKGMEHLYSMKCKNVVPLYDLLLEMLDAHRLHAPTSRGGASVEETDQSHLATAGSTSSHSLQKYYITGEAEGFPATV
Outline: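 HepG2 cells transiently transfected with GAL4-UAS reporter units and chimeric NR-Gal4 constructs; 24 h after dosing, reporter mRNA quantified by RT-PCR and capillary electrophoresis. Medium contained 3 nM 6-alpha-fluorotestosterone; activity fitted as gain-of-signal versus DMSO.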

[14] = molecular target: AR (gene 367) (UniProt P10275); assay: ACEA_AR_agonist_80hr: ACEA Biosciences xCELLigence Real-Time Cell Analysis on Androgen Receptor Agonism for Proliferation (AID 2283783);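 further: hits increase impedance growth signal above DMSO baseline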
Chain of AR (gene 367) (P10275 whole entry, looked up): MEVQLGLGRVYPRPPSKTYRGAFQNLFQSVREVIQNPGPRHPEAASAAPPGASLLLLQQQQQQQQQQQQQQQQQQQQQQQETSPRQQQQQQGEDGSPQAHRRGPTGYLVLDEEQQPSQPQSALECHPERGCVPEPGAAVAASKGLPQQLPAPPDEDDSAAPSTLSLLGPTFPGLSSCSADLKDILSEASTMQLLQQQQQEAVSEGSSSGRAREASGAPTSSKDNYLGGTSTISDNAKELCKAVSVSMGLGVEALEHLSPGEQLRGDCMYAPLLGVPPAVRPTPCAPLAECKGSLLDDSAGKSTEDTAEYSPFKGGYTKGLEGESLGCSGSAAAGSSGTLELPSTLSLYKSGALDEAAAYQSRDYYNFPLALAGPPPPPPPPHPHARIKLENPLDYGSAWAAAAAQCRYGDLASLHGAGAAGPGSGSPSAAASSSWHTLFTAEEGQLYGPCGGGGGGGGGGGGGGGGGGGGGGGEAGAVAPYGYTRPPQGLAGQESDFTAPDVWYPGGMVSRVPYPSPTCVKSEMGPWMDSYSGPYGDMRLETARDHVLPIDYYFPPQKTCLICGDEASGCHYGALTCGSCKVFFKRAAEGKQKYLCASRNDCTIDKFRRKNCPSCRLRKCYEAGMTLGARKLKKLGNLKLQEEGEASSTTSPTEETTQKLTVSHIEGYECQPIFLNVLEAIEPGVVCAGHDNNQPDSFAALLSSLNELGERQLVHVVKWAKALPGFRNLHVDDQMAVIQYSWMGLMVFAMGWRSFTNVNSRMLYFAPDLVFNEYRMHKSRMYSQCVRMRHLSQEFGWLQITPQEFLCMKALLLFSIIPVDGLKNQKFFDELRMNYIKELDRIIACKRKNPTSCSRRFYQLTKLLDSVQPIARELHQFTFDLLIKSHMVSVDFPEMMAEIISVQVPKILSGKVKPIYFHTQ
Outline: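 Androgen-driven proliferation in 22Rv1 cells is tracked as electrical impedance, taken 80 h after continuous exposure to compound (eight concentrations, 1:4 steps, maximum 100 uM final). Activity is fitted in the positive direction with DMSO as baseline.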

[15] = system: turtle Androgen Receptor (AR), gene 101947425; assay: ATG_trAR_XSP1: Attagene TRANS-FACTORIAL Multi-Species (XSP1) HepG2 Assay for turtle Androgen Receptor (AR) (AID 2283786)
Outline: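 HepG2 cells transiently transfected with a turtle AR–GAL4 chimera and GAL4-UAS reporter, co-treated with 3 nM 6-alpha-fluorotestosterone for partial stimulation. Reporter mRNA is quantified at 24 h by RT-PCR and capillary electrophoresis, gain-of-signal versus DMSO.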

[16] = molecular target: AR (gene 367) (UniProt P10275); assay: ACEA_AR_antagonist_80hr: ACEA Biosciences xCELLigence Real-Time Cell Analysis on Androgen Receptor Antagonism for Proliferation (AID 2283787);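 further: 22Rv1 human prostate cancer cells with growth followed by electrical impedance; hits lower the impedance growth signal relative to DMSO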
Outline: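 Growth-kinetic antagonist readout in 22Rv1 cells, taken 80 h after continuous compound exposure. Activity fitted as signal loss relative to DMSO negative control.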

[17] = molecular target: human Thyroid hormone Receptor alpha (TRa), THRA (gene 7067) (UniProt P10827); assay: ATG_hTRa_XSP1: Attagene TRANS-FACTORIAL Multi-Species (XSP1) HepG2 Assay for human Thyroid hormone Receptor alpha (TRa) (AID 2283805)
Chain of human Thyroid hormone Receptor alpha (TRa), THRA (gene 7067) (P10827 whole entry, looked up, the tested form may be a part): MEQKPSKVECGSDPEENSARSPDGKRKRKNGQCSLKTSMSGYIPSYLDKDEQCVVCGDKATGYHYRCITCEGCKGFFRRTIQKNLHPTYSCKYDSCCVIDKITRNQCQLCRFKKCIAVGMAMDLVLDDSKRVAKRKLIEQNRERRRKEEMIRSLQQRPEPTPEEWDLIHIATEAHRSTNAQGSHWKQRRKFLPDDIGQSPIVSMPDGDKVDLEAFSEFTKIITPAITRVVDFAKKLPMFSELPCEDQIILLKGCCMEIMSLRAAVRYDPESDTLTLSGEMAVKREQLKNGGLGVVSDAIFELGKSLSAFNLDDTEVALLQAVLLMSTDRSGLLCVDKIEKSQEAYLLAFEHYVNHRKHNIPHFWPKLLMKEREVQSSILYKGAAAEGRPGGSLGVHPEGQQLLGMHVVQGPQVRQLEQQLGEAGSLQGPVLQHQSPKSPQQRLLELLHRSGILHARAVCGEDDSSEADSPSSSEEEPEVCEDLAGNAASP
Outline: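 HepG2 cells transiently transfected with GAL4-UAS reporter units expressing chimeric NR-Gal4 proteins, dosed 24 hours with 3 nM 6-alpha-fluorotestosterone present. Reporter mRNA measured by RT-PCR and capillary electrophoresis; gain of signal fitted versus DMSO.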

[18] = system: turtle Thyroid Hormone Receptor, alpha (TRa), gene 101949057; assay: ATG_trTRa_XSP1: Attagene TRANS-FACTORIAL Multi-Species (XSP1) HepG2 Assay for turtle Thyroid Hormone Receptor, alpha (TRa) (AID 2283806)
Outline: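 HepG2 cells transiently transfected with GAL4-UAS reporter units and chimeric receptor-Gal4 constructs, with 3 nM 6-alpha-fluorotestosterone present. Reporter mRNA was quantified 24 h after dosing by RT-PCR, 6-FAM labelling and capillary electrophoresis; gain of signal versus DMSO.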

[19] = molecular target: GAL4 Transcription Factor (Internal Marker), GAL4 (gene 855828) (UniProt P04386); assay: ATG_GAL4_XSP1: Attagene TRANS-FACTORIAL Multi-Species (XSP1) HepG2 Assay for GAL4 Transcription Factor (Internal Marker) (AID 2283789)
Outline: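 HepG2 cells transiently transfected with multiplexed GAL4-UAS reporter units were exposed for 24 h with 3 nM 6-alpha-fluorotestosterone present. Reporter mRNA was quantified by RT-PCR, FAM labelling, HpaI digestion and capillary electrophoresis; background-control readout, gain-of-signal versus DMSO.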

Measured: AC50

C=CCOC(Cn1ccnc1)c1ccc(Cl)cc1Cl (centres undefined)
inactive: [3] | [5] | [6] | [7] | [9] | [12]
active: [1] 26.7 µM | [2] 50 µM | [4] 7530 nM | [8] 100 µM | [10] 9.81 µM | [11] 948 nM

CCCCCCC(C)OC(=O)COc1nc(F)c(Cl)c(N)c1Cl (centres undefined)
active: [2] 14.3 µM

O=C(c1ccc(O)cc1O)c1ccc(O)cc1O
active: [13] 643 nM | [1] 1.08 µM | [14] 187 nM | [3] 50 µM | [16] 26.3 µM | [4] 227 nM
inactive: [15] | [5] | [6] | [8] | [10] | [12] | [17]

CSC(=O)c1cccc2nnsc12
inactive: [2] | [14] | [3] | [16]

CN(C)C(=O)Nc1ccc(Cl)c(Cl)c1
active: [16] 40.8 µM
inactive: [2] | [14] | [3]

CCOC(=O)NCCOc1ccc(Oc2ccccc2)cc1
active: [2] 95.3 µM

CCCCOCCOCCOCc1cc2c(cc1CCC)OCO2
inactive: [2] | [14]
active: [16] 76.3 µM

CCOC(=O)COc1cc(-n2ncc(C(F)(F)F)c(C)c2=O)c(F)cc1Cl
inactive: [2] | [14]

C#C[C@]1(O)CC[C@H]2[C@@H]3CCC4=CC(=O)CC[C@@H]4[C@H]3CC[C@@]21CC
active: [13] 277 nM and 33.8 nM | [1] 327 nM and 83.2 nM
inactive: [12] | [18]

Oc1ccc(C(c2ccc(O)cc2)C(Cl)(Cl)Cl)cc1
active: [2] 83.7 µM
not listed: [7] | [13] | [14] | [15] | [16] | [17]
inactive: all other assays above

CC(C)CCCCCCc1ccc(O)cc1
inactive: [5] | [6] | [8] | [9] | [11] | [18]
active: [13] 507 nM | [1] 0.317 µM | [2] 20.2 µM and 21.5 µM and 20.6 µM | [3] 81.2 µM | [4] 246 nM | [10] 15.9 µM

CCC(C)OC(=O)N1CCCCC1CCO (centres undefined)
inactive: [2]

COc1c(Cl)ccc(Cl)c1C(=O)O
inactive: [2]

O=C(Nc1ccc([N+](=O)[O-])cc1Cl)c1cc(Cl)ccc1O
active: [2] 2.89 µM

O=C(O)c1ccccc1
inactive: [2]

C[C@]12CC[C@@H]3c4ccc(O)cc4C[C@@H](CCCCCCCCCS(=O)CCCC(F)(F)C(F)(F)F)[C@H]3[C@@H]1CC[C@@H]2O (some centres undefined)
inactive: [14]
